# According to paper PMC7862700, “An all-to-all approach to the identification of sequence-specific readers for epigenetic DNA modifications on cytosine”:
# Experiments:
# Experiment in all cases: DAPPL (digital affinity profiling via proximity ligation, sequencing); 10 mM Tris-HCl pH 7.5, 50 mM NaCl, 1 mM DTT, 4% glycerol, room temperature, 30 min; GST-TFs on glutathione beads, 16-mer random dsDNA library, 0.1% formaldehyde crosslink after washing; high values mean tight binding
# Settings in all cases: protein: recombinant; tags: N-terminal GST; dsDNA, one strand shown
# SPIC = target: T1, SPIC (Homo sapiens, UniProt Q8N5J4 1-248)
# T1 sequence: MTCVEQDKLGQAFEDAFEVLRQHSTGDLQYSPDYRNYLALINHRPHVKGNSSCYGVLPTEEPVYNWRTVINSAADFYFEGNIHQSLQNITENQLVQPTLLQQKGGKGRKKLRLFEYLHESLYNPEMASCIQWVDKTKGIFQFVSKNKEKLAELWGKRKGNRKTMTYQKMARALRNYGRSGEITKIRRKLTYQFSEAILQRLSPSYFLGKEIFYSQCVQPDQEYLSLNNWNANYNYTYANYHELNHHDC
# Procedure, shortened: (§1)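 Pools were built from human transcription factors expressed in yeast as GST fusions, captured on glutathione beads and DNA-barcoded, along with a tag-only sample. Incubation with 200 nmole of a 16-mer random double-stranded DNA library lasted 30 min at room temperature in Tris/NaCl/DTT/glycerol buffer, and was followed by washing, 0.1% formaldehyde crosslinking, proximity ligation, PCR amplification and Illumina NextSeq500 sequencing. Binding signal is the quotient of each hexamer's read frequency for a factor and its frequency for the tag-only sample.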
# ELK4 = target: T2, ELK4 (Homo sapiens, UniProt P28324-2 1-405)
# T2 sequence: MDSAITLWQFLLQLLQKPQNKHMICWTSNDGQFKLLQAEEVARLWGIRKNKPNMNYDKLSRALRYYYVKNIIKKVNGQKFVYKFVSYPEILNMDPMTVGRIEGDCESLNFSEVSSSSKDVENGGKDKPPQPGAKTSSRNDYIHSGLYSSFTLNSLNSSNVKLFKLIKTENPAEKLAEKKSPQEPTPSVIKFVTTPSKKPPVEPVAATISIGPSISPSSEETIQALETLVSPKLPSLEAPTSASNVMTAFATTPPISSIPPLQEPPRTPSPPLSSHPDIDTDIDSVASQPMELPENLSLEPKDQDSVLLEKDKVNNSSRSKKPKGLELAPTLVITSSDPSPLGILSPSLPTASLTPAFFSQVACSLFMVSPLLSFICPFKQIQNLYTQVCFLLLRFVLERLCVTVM
# Procedure, shortened: as §1
# ETV2 = target: T3, ETV2 (Homo sapiens, UniProt O00321 1-342)
# T3 sequence: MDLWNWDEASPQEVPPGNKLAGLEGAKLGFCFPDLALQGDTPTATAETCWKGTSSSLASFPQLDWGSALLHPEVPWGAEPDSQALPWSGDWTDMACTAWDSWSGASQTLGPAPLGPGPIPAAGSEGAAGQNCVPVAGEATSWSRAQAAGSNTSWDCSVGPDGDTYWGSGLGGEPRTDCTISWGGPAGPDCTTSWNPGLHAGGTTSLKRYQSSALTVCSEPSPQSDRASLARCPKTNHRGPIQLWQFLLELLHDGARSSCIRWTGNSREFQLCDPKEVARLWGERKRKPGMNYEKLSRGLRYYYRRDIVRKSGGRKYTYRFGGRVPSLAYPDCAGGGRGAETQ
# Procedure, shortened: as §1
# ERF = target: T4, ERF (Homo sapiens, UniProt P50548 1-548)
# T4 sequence: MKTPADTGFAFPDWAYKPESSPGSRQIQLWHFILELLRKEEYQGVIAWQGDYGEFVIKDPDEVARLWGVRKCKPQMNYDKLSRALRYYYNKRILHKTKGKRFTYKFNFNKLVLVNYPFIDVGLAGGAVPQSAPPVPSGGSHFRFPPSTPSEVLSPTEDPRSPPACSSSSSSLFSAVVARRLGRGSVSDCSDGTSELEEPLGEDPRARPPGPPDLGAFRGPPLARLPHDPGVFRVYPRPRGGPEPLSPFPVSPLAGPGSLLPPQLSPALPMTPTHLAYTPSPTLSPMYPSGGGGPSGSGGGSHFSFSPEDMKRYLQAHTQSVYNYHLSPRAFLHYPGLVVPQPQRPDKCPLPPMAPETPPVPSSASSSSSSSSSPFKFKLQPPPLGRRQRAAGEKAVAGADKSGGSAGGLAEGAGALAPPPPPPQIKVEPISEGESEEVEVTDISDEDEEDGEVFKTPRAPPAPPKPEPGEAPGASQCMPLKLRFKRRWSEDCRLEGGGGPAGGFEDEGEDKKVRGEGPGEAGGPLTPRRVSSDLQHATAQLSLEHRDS
# Procedure, shortened: as §1
# SPDEF = target: T5, SPDEF (Homo sapiens, UniProt O95238 1-335)
# T5 sequence: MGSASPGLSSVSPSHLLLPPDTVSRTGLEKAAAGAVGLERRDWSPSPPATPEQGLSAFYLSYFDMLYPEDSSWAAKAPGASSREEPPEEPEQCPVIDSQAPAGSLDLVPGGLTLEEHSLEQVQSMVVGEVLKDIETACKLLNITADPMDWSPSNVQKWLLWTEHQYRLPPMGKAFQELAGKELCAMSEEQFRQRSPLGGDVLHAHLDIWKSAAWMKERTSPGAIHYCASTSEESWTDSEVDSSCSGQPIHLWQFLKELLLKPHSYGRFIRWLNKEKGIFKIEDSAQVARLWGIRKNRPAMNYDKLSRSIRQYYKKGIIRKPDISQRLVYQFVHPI
# Procedure, shortened: as §1
# ETV7 = target: T6, ETV7 (Homo sapiens, UniProt Q9Y603 1-341)
# T6 sequence: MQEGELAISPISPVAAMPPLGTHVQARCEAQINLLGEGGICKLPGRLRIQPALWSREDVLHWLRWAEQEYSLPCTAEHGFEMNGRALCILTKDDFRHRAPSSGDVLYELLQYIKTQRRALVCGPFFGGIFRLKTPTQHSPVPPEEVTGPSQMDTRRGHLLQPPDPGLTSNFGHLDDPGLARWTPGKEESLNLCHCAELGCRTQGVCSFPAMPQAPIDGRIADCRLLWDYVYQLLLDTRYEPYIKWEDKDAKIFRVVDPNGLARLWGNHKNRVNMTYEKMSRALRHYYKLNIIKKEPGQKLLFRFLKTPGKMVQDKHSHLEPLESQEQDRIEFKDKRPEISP
# Procedure, shortened: as §1
# CRX = CRX (Homo sapiens, UniProt O43186 1-299)
# Procedure, shortened: as §1
# ELF5 = target: T7, ELF5 (Homo sapiens, UniProt Q9UKW6-2 1-255)
# T7 sequence: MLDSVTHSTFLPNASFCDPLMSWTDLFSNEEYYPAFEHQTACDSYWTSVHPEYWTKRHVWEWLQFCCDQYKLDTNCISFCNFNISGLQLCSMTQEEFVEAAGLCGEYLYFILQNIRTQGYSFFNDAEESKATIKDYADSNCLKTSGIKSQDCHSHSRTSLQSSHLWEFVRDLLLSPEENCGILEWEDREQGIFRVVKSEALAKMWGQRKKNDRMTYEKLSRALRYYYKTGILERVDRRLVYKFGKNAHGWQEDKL
# Procedure, shortened: as §1
# GABPA = target: T8, GABPA (Homo sapiens, UniProt Q06546 1-454)
# T8 sequence: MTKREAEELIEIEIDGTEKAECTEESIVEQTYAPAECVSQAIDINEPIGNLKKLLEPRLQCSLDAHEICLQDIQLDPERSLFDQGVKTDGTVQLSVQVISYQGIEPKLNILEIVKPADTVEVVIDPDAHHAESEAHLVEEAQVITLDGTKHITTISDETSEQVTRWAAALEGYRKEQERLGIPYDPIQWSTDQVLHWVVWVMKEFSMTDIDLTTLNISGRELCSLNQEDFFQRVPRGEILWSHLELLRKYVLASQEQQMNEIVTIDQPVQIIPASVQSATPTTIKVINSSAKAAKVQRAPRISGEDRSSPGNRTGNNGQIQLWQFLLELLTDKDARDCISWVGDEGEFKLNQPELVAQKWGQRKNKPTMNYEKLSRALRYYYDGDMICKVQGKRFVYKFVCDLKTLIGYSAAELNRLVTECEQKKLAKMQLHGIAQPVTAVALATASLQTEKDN
# Procedure, shortened: as §1
# ERG = target: T9, ERG (Homo sapiens, UniProt P11308 1-479)
# T9 sequence: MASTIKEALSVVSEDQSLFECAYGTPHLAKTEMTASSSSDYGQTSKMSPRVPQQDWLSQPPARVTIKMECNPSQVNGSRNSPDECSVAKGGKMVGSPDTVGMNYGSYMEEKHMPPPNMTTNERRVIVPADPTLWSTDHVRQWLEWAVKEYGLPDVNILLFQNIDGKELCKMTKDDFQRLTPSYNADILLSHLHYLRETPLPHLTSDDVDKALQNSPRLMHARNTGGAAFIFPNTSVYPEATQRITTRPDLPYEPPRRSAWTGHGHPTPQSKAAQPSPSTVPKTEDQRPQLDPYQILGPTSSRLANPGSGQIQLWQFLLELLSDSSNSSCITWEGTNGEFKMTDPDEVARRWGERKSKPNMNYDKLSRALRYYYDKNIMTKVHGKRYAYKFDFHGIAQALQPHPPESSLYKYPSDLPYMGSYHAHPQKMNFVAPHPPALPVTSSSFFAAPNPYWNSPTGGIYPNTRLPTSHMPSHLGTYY
# Procedure, shortened: as §1
# ETV1 = ETV1 (Homo sapiens, UniProt P50549 1-477)
# Procedure, shortened: as §1
# ETS2 = target: T10, ETS2 (Homo sapiens, UniProt P15036 1-469)
# T10 sequence: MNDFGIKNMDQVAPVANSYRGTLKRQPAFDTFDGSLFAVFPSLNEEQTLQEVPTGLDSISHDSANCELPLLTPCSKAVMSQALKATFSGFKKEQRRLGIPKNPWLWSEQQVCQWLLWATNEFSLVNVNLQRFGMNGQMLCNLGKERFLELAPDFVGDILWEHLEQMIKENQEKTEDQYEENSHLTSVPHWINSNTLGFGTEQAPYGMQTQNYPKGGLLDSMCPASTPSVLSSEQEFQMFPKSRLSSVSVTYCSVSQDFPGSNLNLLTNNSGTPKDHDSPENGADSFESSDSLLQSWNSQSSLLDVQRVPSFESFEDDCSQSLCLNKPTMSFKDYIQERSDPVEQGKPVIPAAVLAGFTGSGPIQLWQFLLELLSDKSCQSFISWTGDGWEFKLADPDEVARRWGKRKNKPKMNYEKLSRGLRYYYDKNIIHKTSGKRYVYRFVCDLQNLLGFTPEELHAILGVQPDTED
# Procedure, shortened: as §1
# Chain of ETV1 (P50549 whole entry): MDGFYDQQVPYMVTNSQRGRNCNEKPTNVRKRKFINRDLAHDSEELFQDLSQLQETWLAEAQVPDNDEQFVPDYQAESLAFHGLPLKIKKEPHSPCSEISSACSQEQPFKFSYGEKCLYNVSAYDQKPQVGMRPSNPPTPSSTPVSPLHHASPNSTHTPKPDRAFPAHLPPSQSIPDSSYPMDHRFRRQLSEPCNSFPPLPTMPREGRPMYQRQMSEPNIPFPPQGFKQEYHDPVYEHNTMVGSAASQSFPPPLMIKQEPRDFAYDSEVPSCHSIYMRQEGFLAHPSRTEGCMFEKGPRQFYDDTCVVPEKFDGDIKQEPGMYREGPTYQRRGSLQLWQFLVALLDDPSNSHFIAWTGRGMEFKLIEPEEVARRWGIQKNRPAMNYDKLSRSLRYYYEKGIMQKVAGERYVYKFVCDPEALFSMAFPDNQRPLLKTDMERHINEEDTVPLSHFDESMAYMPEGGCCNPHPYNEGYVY
# Chain of CRX (O43186 whole entry): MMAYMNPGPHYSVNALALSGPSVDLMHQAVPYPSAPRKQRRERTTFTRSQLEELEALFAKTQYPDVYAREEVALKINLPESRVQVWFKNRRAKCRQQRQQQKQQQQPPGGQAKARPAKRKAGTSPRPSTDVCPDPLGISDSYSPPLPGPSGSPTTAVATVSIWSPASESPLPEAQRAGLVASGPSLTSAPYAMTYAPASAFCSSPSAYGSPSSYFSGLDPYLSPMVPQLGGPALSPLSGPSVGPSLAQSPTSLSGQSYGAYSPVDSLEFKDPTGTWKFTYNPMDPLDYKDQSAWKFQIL
sequence,measurement,setting,value
CGACAG,binding signal,SPIC,"1.01 fold enrichment (6-mer frequency, TF over GST control)"
same,binding signal,ELK4,"1.03 fold enrichment (6-mer frequency, TF over GST control)"
same,binding signal,ETV2,"1.07 fold enrichment (6-mer frequency, TF over GST control)"
same,binding signal,ERF,"1.07 fold enrichment (6-mer frequency, TF over GST control)"
same,binding signal,SPDEF,"1.01 fold enrichment (6-mer frequency, TF over GST control)"
same,binding signal,ETV7,"1.08 fold enrichment (6-mer frequency, TF over GST control)"
TAAGGC,binding signal,SPIC,"1.02 fold enrichment (6-mer frequency, TF over GST control)"
same,binding signal,CRX,"1.52 fold enrichment (6-mer frequency, TF over GST control)"
AGTTTG,binding signal,SPIC,"1.06 fold enrichment (6-mer frequency, TF over GST control)"
same,binding signal,ELK4,"1.03 fold enrichment (6-mer frequency, TF over GST control)"
same,binding signal,ERF,"1.01 fold enrichment (6-mer frequency, TF over GST control)"
GTAGTA,binding signal,SPIC,"1 fold enrichment (6-mer frequency, TF over GST control)"
same,binding signal,ETV7,"1.01 fold enrichment (6-mer frequency, TF over GST control)"
CGGGTT,binding signal,SPIC,"1 fold enrichment (6-mer frequency, TF over GST control)"
same,binding signal,SPDEF,"1.09 fold enrichment (6-mer frequency, TF over GST control)"
same,binding signal,ELF5,"1.02 fold enrichment (6-mer frequency, TF over GST control)"
CGTCAT,binding signal,GABPA,"1.03 fold enrichment (6-mer frequency, TF over GST control)"
same,binding signal,ERG,"1.02 fold enrichment (6-mer frequency, TF over GST control)"
same,binding signal,SPIC,"1.05 fold enrichment (6-mer frequency, TF over GST control)"
same,binding signal,ELK4,"1.09 fold enrichment (6-mer frequency, TF over GST control)"
same,binding signal,ETV1,"1.09 fold enrichment (6-mer frequency, TF over GST control)"
same,binding signal,ETS2,"1.03 fold enrichment (6-mer frequency, TF over GST control)"
